The list is not random: actives were taken first. Their share in the collection is about 4%.
HIF-2a inh: HIF-2a reporter inhibitors, primary screen, luminescence, 786-0 RCC cells | 786-0 RCC cells HIF-2a reporter, luciferase luminescence, overnight | inhibition, % at 18.8 µM | actives 0.72% (n = 360,000) | AID 624352, 2012;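 active = inhibition of the luminescence signal of 40% or more relative to plate controls, in a single-dose primary screen at 18.75 µM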
CF NFkB block: inhibitors of PAF-induced NF-kB signaling, primary screen, cell-based, GFP fluorescence, uHTS. KKLEB NF-kB-GFP reporter, GFP fluorescence overnight. actives 0.86% (n = 360,000). inhibition, % at 5 µM;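 active = at least 50% inhibition at 5 µM, scaled per plate between neutral and stimulator controls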;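 note: PAF is a Pseudomonas aeruginosa culture filtrate used as stimulus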
KKLEB tox: cytotoxicity in KKLEB CF airway cells, primary screen, cytotoxicity control for CF NF-kB inhibitor project, cell-based, uHTS, fluorescence assay plates | activity change (cytotoxicity), % at 5 µM | actives 0.36% (n = 360,000) | KKLEB CF airway cells viability, ATPlite luminescence, overnight; hits give low values; cells stimulated with P. aeruginosa culture filtrate;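 active = corrected activity change at or below -50% at 5 µM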
TROY signal inh: inhibitors of TROY-driven NF-kB signaling, primary screen, Q293 LMP1-TROYcd cells, NF-kB luciferase, uHTS. Q293 LMP1-TROYcd NF-kB luciferase reporter, 4 h. inhibition, % at 10 µM. actives 0.98% (n = 360,000). AID 1347056, 2019;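 active = compounds whose plate-normalised and pattern-corrected inhibition of the luciferase reporter signal at the single screening dose is 50% or more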
Peg3 promoter: Peg3 promoter-driven luciferase inhibitors, primary screen, cell-based, HeLa, luciferase luminescence; HeLa PEG-Prom luciferase reporter, overnight; inhibition, % at 20 µM; actives 1.7% (n = 360,000); AID 588405, 2011;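 active = inhibition of at least 50% at 20 µM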
TWEAK-Fn14 inh: inhibitors of TWEAK-Fn14 signaling, primary screen, luciferase reporter cells, uHTS. actives 2% (n = 360,000). inhibition, % at 10 µM. AID 1159606, 2016. TWEAK-stimulated Fn14 reporter cells, luciferase luminescence, 8 h; in the data active = inhibition above about 50%
Large screens that a line does not name were inactive.

Cc1ccc(CNC(=O)CSc2c3c(nc4ccc(Cl)cc24)CCCC3)o1	none
Cc1c(C(=O)NCc2cccnc2)oc2ccc(S(=O)(=O)N3CCC4(CC3)OCCO4)cc12	none
O=c1oc2ccccc2cc1-c1nc2c(s1)CCCC2	TROY signal inh 65.7, TWEAK-Fn14 inh 83.7
COn1c2c(c3c4no[n+]([O-])c4ccc31)CCCC2	none
CC1(Cc2ccc3c(c2)OCO3)C(=O)Nc2ccc(-c3cccc(C(F)(F)F)c3)cc21 (configuration not stated)	TWEAK-Fn14 inh 102.7
COc1cccc(C(=O)Oc2ccc(/C=N/Nc3ccc(C(=O)O)cc3)cc2OC)c1	TWEAK-Fn14 inh 60
COc1cc(OC)nc(C(NC(=O)C2CCN(Cc3c[nH]c4ccccc34)CC2)c2ccc(Cl)cc2)n1 (configuration not stated)	Peg3 promoter 101
CC[n+]1c(C)sc2c3ccsc3ccc21	none
Cc1ccc(S(=O)(=O)Nc2ccc(N=Nc3ccc(O)cc3)cc2)cc1	none
Cc1ccccc1CN1CCN(C/C=C/c2ccccc2)CC1	TWEAK-Fn14 inh 58
CC(C)(C)c1ccc(C(=O)N2CCCN(c3ccc([N+](=O)[O-])cn3)CC2)cc1	none
CCOc1ccccc1NC(C)C(=O)NC(=O)NC1CCCCC1 (configuration not stated)	none
O=C(c1ccc(Br)c([N+](=O)[O-])c1)N1CCN(Cc2ccccc2)CC1	none
O=C(CSCc1cccc(Br)c1)N=Nc1c(O)[nH]c2ccccc12	none
Cc1cccc(CN2C(=O)/C(=C\c3ccc(C(=O)NCCCN4CCN(C)CC4)cc3)Oc3ccccc32)c1	Peg3 promoter 86.6
O=C(CN1C(=O)c2ccccc2S1(=O)=O)Nc1ncccn1	none
O=C(Nc1nc(-c2ccc(F)c(F)c2)cs1)c1ccc(OCC2CCCO2)cc1 (configuration not stated)	none
COCCN1Cc2cccc(C(=O)Nc3ccc4c(c3)OCCO4)c2C1=O	TROY signal inh 56.1, TWEAK-Fn14 inh 73.7
COC(=O)c1ccccc1S(=O)(=O)N(Cc1ccco1)Cc1cc2cc(OC)ccc2[nH]c1=O	none
Cc1ccc(-c2nc(N/N=C/c3ccncc3)c3ccccc3n2)cc1	KKLEB tox -95.3, TWEAK-Fn14 inh 75.9
COc1ccc(-c2nc(=S)c3c(n2CCN2CCOCC2)CC(C)(C)OC3)cc1	none
CC(C)(C=O)C1=CC(=O)c2ccccc2C1=O	HIF-2a inh 42, TROY signal inh 70, Peg3 promoter 108, TWEAK-Fn14 inh 63
COc1ccc(CN2C(=O)COc3ccccc3C2c2nc3ccccc3[nH]2)cc1 (configuration not stated)	none (no result: CF NFkB block, KKLEB tox, Peg3 promoter)
Cc1ccc(-n2c(O)c(/C=C3/C(c4ccccc4)=Nc4ccccc43)c(=O)[nH]c2=O)cc1	TWEAK-Fn14 inh 70.6
O=C(Nc1nc2ccccc2n1Cc1ccccc1)c1ccc(COc2ccccc2[N+](=O)[O-])o1	KKLEB tox -68.1
CC1Cc2ccccc2N1S(=O)(=O)c1cccc(C(=O)NCCCO)c1 (configuration not stated)	none (no result: TROY signal inh)
Cc1sc(N)nc1-c1ccc2c(c1)OCCO2	none
CC(C)Cn1c(N)c(S(=O)(=O)c2cccs2)c2nc3ccccc3nc21	TROY signal inh 67.2
O=c1[nH]c(NCc2ccccc2)nc2c1CCC2	none
CCOc1ccccc1NC(=O)N1CCc2ccccc2C1	none
CCCOc1ccc(/C(CC)=N/NC(=O)C2(C)CC2(Br)Br)cc1 (configuration not stated)	KKLEB tox -52
COc1ccc(NC(=O)C2Cc3c(-c4cccc(C(C)=O)c4)ccnc3O2)cn1 (configuration not stated)	none

Screens as filed in PubChem BioAssay.
